Source: PubChem BioAssay (The Scripps Research Institute Molecular Screening Center)
In the library only some 2.3% were active in any assay of this set; here they are far more common.
CHO-K1 Ca antag – M1 antagonist counterscreen hit in parental CHO-K1 cells. ATP-induced calcium, Fluo-8 fluorescence. inhibition, % at 3 µM. 360,000 compounds, 0.6% hits. AID 602250;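 active = inhibition above a per-plate cutoff, the plate's mean sample inhibition plus 3 SD, cut at about 24% in these data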;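 note: 0% = DMSO plus EC80 ATP and 100% = DMSO alone without ATP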
CHO-K1 Ca PAM – nonselective calcium activators in parental CHO-K1 cells, primary screen, counter-screen for M1 PAM project, cell-based, Fluo-8 calcium fluorescence, full deck, 1536-well. ATP EC20; 0% at ATP EC20, 100% at ATP max. activation, % at 3 µM. 360,000 compounds, 0.02% hits;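 active = activation above the run cutoff, the mean activation of all test compounds plus 3 SD, cut at about 40% in these data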;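 note: peak over basal fluorescence ratio in a 140 s read after ATP addition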
M1 ag – human M1 muscarinic receptor agonists, primary screen, Fluo-8 calcium fluorescence, CHO-K1 cells, HTS | Muscarinic acetylcholine receptor M1 (Homo sapiens), P11229 | CHO-K1 hM1, agonist mode; 0% DMSO, 100% acetylcholine EC100 | activation, % at 3 µM | 360,000 compounds, 0.33% hits | AID 588814, 2011;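 active = activation above the run's mean compound activation plus 3 SD, cut at about 16% in these data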;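 note: peak over basal fluorescence ratio within a 140 s kinetic read after compound addition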
Target sequence (P11229 whole entry, looked up): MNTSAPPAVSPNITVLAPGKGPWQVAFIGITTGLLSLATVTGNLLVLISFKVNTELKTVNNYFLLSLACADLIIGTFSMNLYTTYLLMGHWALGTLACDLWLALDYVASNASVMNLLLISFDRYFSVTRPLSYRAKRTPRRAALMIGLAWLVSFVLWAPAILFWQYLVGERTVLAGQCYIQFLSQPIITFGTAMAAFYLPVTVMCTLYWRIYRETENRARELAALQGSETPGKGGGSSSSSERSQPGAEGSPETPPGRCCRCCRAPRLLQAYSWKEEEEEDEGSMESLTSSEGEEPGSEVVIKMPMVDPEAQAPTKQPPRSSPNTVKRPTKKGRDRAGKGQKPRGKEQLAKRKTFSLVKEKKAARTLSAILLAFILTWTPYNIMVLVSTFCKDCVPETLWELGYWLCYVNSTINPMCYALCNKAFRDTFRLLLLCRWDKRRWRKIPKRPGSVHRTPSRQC
CHO-K1 Ca ag – counter-screen for M1 agonists: effect in parental CHO-K1 cells; 360,000 compounds, 0.48% hits; activation, % at 3 µM; Fluo-8 calcium fluorescence; scaled to maximal ATP response, vehicle zero; in the data active = activation above about 15%;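 note: untransfected CHO-K1 host cells lacking M1 receptor as counterscreen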
CHRM1 PAM – human M1 muscarinic receptor positive allosteric modulators, primary screen, CHO-K1 cells, Fluo-8 calcium fluorescence, 1536-well | Muscarinic acetylcholine receptor M1 (Homo sapiens), P11229 | CHO-K1 hM1, ACh EC20; 0% = ACh EC20, 100% = maximal ACh | activation, % at 3 µM | 360,000 compounds, 0.088% hits | AID 588819, 2011; in the data active = activation above about 19%, passing the limit was not always enough
CHRM1 antagonist – human M1 muscarinic receptor antagonists, primary screen, CHO-K1 cells, Fluo-8 calcium fluorescence, 1536-well; Muscarinic acetylcholine receptor M1 (Homo sapiens), P11229; CHO-K1 hM1, ACh EC80 antagonist; inhibition, % at 3 µM; 360,000 compounds, 1.3% hits; AID 588852, 2011;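 active = percent inhibition above its own plate's cutoff, namely the mean of that plate's compound wells plus 3 SD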;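 note: peak over basal fluorescence ratio during 140 s after agonist addition; 0% = ACh EC80 plus DMSO and 100% = DMSO alone without agonist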
Active calls of the source: *.

SMILES | CHO-K1 Ca antag | CHO-K1 Ca PAM | M1 ag | CHO-K1 Ca ag | CHRM1 PAM | CHRM1 antagonist
COCCn1c(=O)[nH]c2cc(C(=O)N3CCN(c4cccc(C)c4C)CC3)ccc2c1=O | -8 | -6 | -6 | -1 | 4 | -5
Cc1ccc(OCC(=O)c2cc(C)n(Cc3cccs3)c2C)c([N+](=O)[O-])n1 | 28* | -11 | -2 | 7 | -11 | 20
Nc1cc(=O)[nH]n1C1CCN(c2ccccc2)CC1 | 26* | -5 | 0 | -1 | 3 | -5
CC(Oc1ccccc1)C(=O)N1CCc2ccccc2C1 (stereo not drawn) | -15 | 10 | -10 | 1 | 5 | -10
CC1CCC(C(C)C)C(OC(=O)C[n+]2cc(-c3ccc(Cl)cc3)n3c2CCC3)C1 (stereo not drawn) | -3 | 10 | -2 | 1 | -23 | 85*
Cn1c(=O)c2c(nc(SCC(=O)N3c4ccccc4CCc4ccccc43)n2C)n(C)c1=O | 22 | -11 | -2 | -1 | -12 | 19
CC(=O)N1CC(c2ccccc2)C(c2ccc(Cl)cc2)=N1 (stereo not drawn) | -5 | 11 | -10 | 0 | 6 | -6
COc1ccccc1CNC(=O)c1nccnc1CO | 15 | 8 | -5 | 10 | -2 | 7
COc1ccccc1OCCCCN1CCN(C(c2ccccc2)c2ccccc2)CC1 | -5 | 9 | -7 | 2 | -20 | 86*
CCCCCCCCC(NC(=O)c1ccc(C#N)cc1)C(=O)NCCC (stereo not drawn) | -5 | 6 | -4 | 0 | 3 | -6
CCOC(=O)C1CCCN(CC(=O)Nc2c(F)c(F)c(F)c(F)c2F)C1 (stereo not drawn) | -2 | 8 | 10 | 0 | 1 | -3
CCOc1ccc(NS(=O)(=O)c2ccc(C(=O)NCC(c3ccc(OC)cc3)N3CCCC3)cc2)cc1 (stereo not drawn) | -13 | 19 | -3 | 7 | 2 | 4
Cc1cccc(NC(=O)CSCC(=O)OCc2ccccn2)c1 | -6 | 4 | 1 | 0 | 17 | -7
CN1CCC(OC(=O)c2ccccc2Cl)CC1 | -4 | 2 | -13 | 0 | -33 | 48*
COc1ccc(C2CC=C(C(C)=O)CN2S(=O)(=O)c2ccccc2)cc1 (stereo not drawn) | 24* | 7 | -5 | 2 | 13 | -7
COC(=O)C1CCN(S(=O)(=O)c2c[nH]c(=O)[nH]c2=O)CC1 | -6 | 0 | -3 | 0 | -4 | 5
O=C(Nc1ccc2nc(-c3cccs3)c(-c3cccs3)nc2c1)N1CCOCC1 | -5 | 14 | -4 | 4 | -21 | 78*
O=C(C[n+]1cc(-c2ccc(Cl)cc2)n2c1CCCCC2)c1ccccc1 | 0 | -15 | -8 | 0 | -8 | 14
CCCOc1cccc(C(=O)NC(=S)Nc2ccc(N3CCN(C)CC3)cc2)c1 | -11 | 17 | -13 | 1 | -30 | 58*
CCCCC(C(=O)NC1CCCC1)N(C(=O)c1snc(C(N)=O)c1N)c1ccc(F)cc1 (stereo not drawn) | -9 | 4 | -4 | 1 | 9 | -9
COc1cccc(NC(=O)Nc2nc(SC(C)(C)C)ns2)c1 | 24* | -7 | 6 | 19* | -15 | 37*
Cc1sc2ncnc(N3CCC(C(=O)NNC(=O)COc4ccccc4F)CC3)c2c1C | -7 | 8 | 5 | 9 | -12 | 12
Cc1ccccc1Nc1nc(N)nc(COC(=O)c2c(C)noc2C)n1 | -12 | 11 | -1 | 0 | 3 | -10
CCC(c1nnnn1C(C)(C)C)N1CCN(C/C=C/c2ccccc2)CC1 (stereo not drawn) | -13 | 8 | -5 | 1 | -2 | -17
O=C(C(=Cc1ccccc1)CN1CCCCC1)c1ccccc1 | -18 | 28 | -8 | 1 | -27 | 39*
SMILES | CHO-K1 Ca antag | CHO-K1 Ca PAM | M1 ag | CHO-K1 Ca ag | CHRM1 PAM | CHRM1 antagonist
COc1cccc(CNCCc2c[nH]c3ccccc23)c1OCc1ccccc1 | 12 | 5 | 6 | 21* | -6 | 19
O=S(=O)(c1ccc(Cl)cc1)N1CCC(O)(CN2CCN(Cc3ccccc3)CC2)CC1 | 3 | 6 | -13 | 4 | -30 | 11
CC(=O)c1c(O)cc(O)cc1O | 9 | 6 | -4 | 0 | 2 | -1
CCCCCCCCNc1ncnc2ccccc12 | 39* | -6 | -2 | 11 | -11 | 29*
Cc1noc(C)c1C(=O)OCC(=O)NC1CC1 | 10 | -5 | 0 | 0 | -6 | 14*
CC(C)CCN1C(=O)c2cccc3c(N)ccc(c23)C1=O | 67* | -20 | 151* | 152* | -23 | 70*
CSc1ccc(CN2CCC(Oc3ccc(C(=O)N4CCCC4)cc3)CC2)cc1 | -1 | 0 | -5 | 0 | -23 | 87*
O=C(COc1ccc(S(=O)(=O)N2CCOCC2)cc1)NCc1ccccc1 | 22 | -16 | -2 | 0 | -7 | 29*
COC(=O)c1ccc(NC(=O)C2CC3CCC2C3)cc1 (stereo not drawn) | -2 | 3 | -4 | 2 | 3 | -3
C#CC(=O)CC1(CN(Cc2ccccc2)C(=O)OC(C)(C)C)CCCCC1 | -3 | -12 | -14 | 0 | -33 | 34*
COC(=O)c1ccc(/C=N/OCC(=O)NC2CCCC(C)C2C)cc1 (stereo not drawn) | -3 | 19 | 3 | 5 | -13 | 31*
CCOC(=O)c1ccc(NC(=O)c2nc[nH]c2C(=O)N[C@H](C)CO)cc1 | -1 | 10 | -3 | 1 | 1 | -9
Cc1ccc(NC(=O)CSc2nnnn2C2CCCC2)cc1S(=O)(=O)N1CCOCC1 | -9 | 2 | -4 | 3 | -4 | 8
CC(OC(=O)c1cccnc1Cl)C(=O)Nc1ccc2c(c1)OCO2 (stereo not drawn) | -9 | 7 | -3 | 0 | 0 | 3
CCSc1nsc(NC(=O)Nc2cccc(OC)c2)n1 | 13 | 5 | 4 | 17* | -14 | 27*
Cc1ccc(NS(=O)(=O)c2ccc(-n3cccn3)cc2)cc1Cl | 0 | 3 | -3 | 2 | 2 | -4
CN(CC(=O)Nc1c(Cl)cccc1Cl)C(=O)C1=COCCO1 | 9 | -11 | 0 | 1 | 12 | -14
Cc1cc(C)cc(N(CC(=O)NCc2ccc(F)cc2)C(=O)c2snc(C(N)=O)c2N)c1 | -7 | 15 | 16* | 1 | 11 | -6
CCOC(=O)N1CCC(NC(=O)c2cc(C(=O)Nc3ccc(OCC)cc3)ccc2CO)CC1 | -9 | 10 | -3 | 0 | 3 | -4
